Measurements reported in ChEMBL document CHEMBL4513151, “CO-ADD screening of Institut Català d'Investigació Química (Spain) compounds”.
Where “and” joins values, the source holds several entries; their conditions need not be identical. Identical values can stand only once. Entries with a potency or affinity are not part of this list.

Tests used:
Staphylococcus aureus = conditions: Concentration 32 ug.mL-1, ASSAY_TEST Inhibition of Bacterial Growth, detection method Absorption (OD600), MEDIA CAMHB, plate type 384well, NBS, CORNING #3640, time 18 hr
Escherichia coli = conditions: Concentration 32 ug.mL-1, ASSAY_TEST Inhibition of Bacterial Growth, detection method Absorption (OD600), MEDIA CAMHB, plate type 384well, NBS, CORNING #3640, time 18 hr

Row | SMILES | Inhibition (Staphylococcus aureus; 32 ug/mL) | Inhibition (Escherichia coli; 32 ug/mL) | Inhibition (Staphylococcus aureus) | Inhibition (Escherichia coli)
1 | C[C@]12CC[C@@](c3ccccc3)(O1)[C@H]1C=C[C@H](OC(=O)c3ccccc3)[C@H]12 | 15.6% and 15.32% | -5.43% and -1.36% | – | –
2 | C=C1CC(C(=O)OC)(C(=O)OC)C[C@@H]1[C@@H](NS(=O)(=O)c1ccc(C)cc1)c1ccccc1 | – | – | 21% | -0.02%
3 | C=C1CC(COC)(COC)C[C@@H]1[C@@H](Nc1ccc(Br)cc1)c1ccccc1 | – | – | 4.73% | -1.74%
4 | C[C@]12CC[C@@](C)(O1)[C@H]1C=C[C@H](OC(=O)c3ccccc3)[C@H]12 | – | – | 17.97% | 0.47%
5 | C[C@]12CC[C@@](C3CC3)(O1)[C@H]1C=C[C@H](OC(=O)c3ccccc3)[C@H]12 | 14.3% and 9.5% | -1.08% and -3.45% | – | –
